Source: the supplement of paper PMC10338343
± gives the standard deviation.

The sequences below were run on EfPiwi piRISC loaded with L1MC piRNA (26 nt) (assay: pre-steady-state target cleavage rate (min^-1); auxiliary factor: 500 nM Ephydatia muelleri Gtsf1; guide: L1MC piRNA 5'p-UAACUAAAUACUAUGCAAGCUGUAGG; MIWI and MILI are mouse PIWI proteins and EfPiwi is from a freshwater sponge; tags in brackets are library labels; higher = faster piRNA-guided slicing of the target).
Description: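 Cleave-'n-Seq: a library of target RNAs (target site in constant flanks) at […] was incubated with 1 nM active freshwater sponge Ephydatia fluviatilis Piwi piRISC (synthetic 5'-monophosphorylated piRNA guide) with or without 500 nM EmGtsf1 at 33 °C for 1 min to 16 h. Uncleaved targets were sequenced and the pooled three trials fitted to a burst-and-steady-state model to give the pre-steady-state cleavage rate (min^-1). Sequence is the target site only. Fits with R² ≤ 0 are excluded.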

In order of rising “pre-steady-state target cleavage rate” value:
1. UCCUGCUACAGCUUGGAUAGUAUUUAGAAA  0.00242 ± 0.0021
2. UCCUGCUAGAGCUUGCAUAGUAUUUACAAA  0.00266 ± 0.0021
3. UCCUCCUACAGCUAGCAUAGUAUUUACUUA  0.00296 ± 0.0027
4. UCCUGGAUCAGCUUGCAUAGUAUAUAGAUA  0.00301 ± 0.0023
5. UCCUGGAACAGCAAGCAUAGUAUUUAGAAA  0.00309 ± 0.002
6. UCCUGGAUGUCCUUGCAUACUAUUUAGUUA  0.00333 ± 0.0024
7. UCCUGCUACAGCUUGGUAAGUAUUUAGUUA  0.00341 ± 0.0025
8. UCCUGGAACAGCUUCCAUUGUAUUUAGUUA  0.00345 ± 0.0017
9. UCCUCCUACAGCUUGCAUAGUAUUAUGAAA  0.00358 ± 0.0025
10. UCCUGGAACAGCUUCCUUAGUAUUUAGUUA  0.00362 ± 0.002
11. UCCUGGAUGAGCUUGCAUAGUAUUUACAAA  0.00416 ± 0.0028
12. UCCUGGAACAGCUUGCAAAGUAUUUAGAAA  0.00418 ± 0.002
13. UCCUGGAUGUCCUUGCAUAGUAUUUAAUUA  0.00439 ± 0.003
14. UCCUCCUACAUGCUUGCAUAGUAUUUAGUUA  0.00449 ± 0.0018
15. UCCUCCUACAGCUUCCUUAGUAUUUAGUUA  0.00472 ± 0.0022
16. UCCUCCUACAGCUUGGAUAGUAUUUAGAUA  0.00474 ± 0.0018
17. UCCUGGAUGUCGGUGCAUAGUAUUUAGUUA  0.00511 ± 0.0033
18. UCCUGGAACAGGUUGCAUUGUAUUUAGUUA  0.00526 ± 0.0019
19. UCCUGCUACACCAUGCAUAGUAUUUAGUUA  0.00582 ± 0.003
20. UCCUGGAUGUGCUUGCAUCGUAUUUAGUUA  0.00598 ± 0.0028
21. UCCUGGAUCAGCUUGCAUAGUAUUAAGAUA  0.006 ± 0.0032
22. UCCUCCUACAGCUUGCAAAGUAUUUAGUAA  0.00609 ± 0.0029
23. UCCUGCAUGAGCUUGCAUAGUAUUUAGUAA  0.0061 ± 0.0025
24. UCCUGGAUGUGCUUGCAUAUUAUUUAGUUA  0.00647 ± 0.0022
25. UCCUGCUACAGGUUGCAUAGAAUUUAGUUA  0.00649 ± 0.0018
26. UCCUCCAACAGCUUGCAUAGUAUUUAGUAA  0.00668 ± 0.0028
27. UCCUGGUACAGCAUGCUUAGUAUUUAGUUA  0.00778 ± 0.0028
28. UCCUGGAUGAGGUUGCAUAGUAUUUAGUUA  0.00786 ± 0.0024
29. UCCUGGAUGUGCUUGCAUAGUAUUUAGUUUA  0.00801 ± 0.0032
30. UCCUGCUACGAGCUUGCAUAGUAUUUAGUUA  0.00866 ± 0.0022
31. UCCUGGAACAGCUUGCAUAGUAUUUAGUAA  0.00976 ± 0.0038
32. UCCUGGAUCUGCUAGCAUAGUAUUUAGUUA  0.0121 ± 0.0038
33. UCCUGGAACAGACUUGCAUAGUAUUUAGUUA  0.0135 ± 0.0042
34. UCCUCCUAGAGCUUGCAAAGUAUUUAGUUA  0.0214 ± 0.006
35. UCCUGGAUGAGCUUGCAUAGUAUUUAGUUU [g2:g21:cont:t1U]  0.0356 ± 0.0098
36. UCCUCCUACACUUGCAUAGUAUUUAGUUA  0.049 ± 0.015
37. UCCUCCUACAGCUUGCAUAGUAUAUUAGUUA  0.0567 ± 0.019
38. UCCUCCUACAGCUGCAUAGUAUUUAGUUA  0.0884 ± 0.026
39. UCCUCCUACAGCUUGCAUAGUAUUUAGUUC [g2:g26:cont:t1C]  0.146 ± 0.035
40. UCCUGGAAACAGCUUGCAUAGUAUUUAGUUA  0.164 ± 0.034
